Laboratory results from PubChem BioAssay AID2018 (Sanford-Burnham Center for Chemical Genomics, 2009).
About 600 (50%) of roughly 1,200 compounds were called active. Rule as the data show it: active = inhibition above about 42%; inactive = the rest. So high a share suggests a set chosen from earlier hits. Some of the results follow. Results with a measured potency or affinity are listed apart.

Target: SUMO-conjugating enzyme UBC9 (Homo sapiens) (UniProt P63279)
Test: SUMOylation inhibitor hit validation, confirmation, SUMOylation inhibitor project, biochemical, AlphaScreen (AID 2018)
Settings: AlphaScreen in vitro SUMOylation assay; at 35 µM; stronger effect = higher value

Chain of SUMO-conjugating enzyme UBC9 (Homo sapiens) (P63279 whole entry, looked up): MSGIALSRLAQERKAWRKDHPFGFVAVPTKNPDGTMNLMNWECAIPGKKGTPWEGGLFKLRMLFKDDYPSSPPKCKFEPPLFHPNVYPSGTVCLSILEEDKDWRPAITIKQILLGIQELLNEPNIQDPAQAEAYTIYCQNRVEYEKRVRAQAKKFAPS

Row | Compound | inhibition
1 | Cc1cc(C)cc(NC(=S)Nc2cccc3cnccc23)c1 | 31.7% (inactive)
2 | Cc1oc2c(c(C)cc3oc(=O)c(CC(=O)NCC(=O)NCC(=O)O)c(C)c32)c1C | -1.1% (inactive)
3 | O=[N+]([O-])c1ccc(C2Nc3cccc4cccc(c34)N2)cc1 | 49.3% (active)
4 | Cc1ccoc1C(=O)NCCCNC(=O)c1occc1C | 56.7% (active)
5 | O=C(Nc1cccc2ccccc12)N1CCc2ccccc2C1 | 13.1% (inactive)
6 | CC(=O)c1ccc2cccc3c2c1N=CN3C | 13.7% (inactive)
7 | O=C1N=c2ccccc2=C1c1sc(Nc2ccc(O)cc2)nc1O | 93.5% (active)
8 | O=c1c2ccccc2nc(/C=C/c2cccnc2)n1Cc1ccccc1 | 98.2% (active)
9 | O=C(/C=C/c1ccco1)Nc1cccc2cccnc12 | 6.6% (inactive)
10 | Cc1cccc(NC2=C(NCCO)C(=O)c3ccccc3C2=O)c1 | 82% (active)
11 | N#Cc1c(N2CCN(c3ccc(F)cc3)CC2)nc(N)c2c(N)nc3c(c12)CC(=O)N3C1CC1 | 37.6% (inactive)
12 | Clc1ccc(-c2nnc3c4ccccc4nc(N4CCOCC4)n23)cc1Cl | 4% (inactive)
13 | COc1ccc(OC)c(/C=N/NC(=O)CCc2ccc(O)c(O)c2)c1 | 18.5% (inactive)
14 | COc1ccc(C(c2c(C)[nH]n(-c3ccccc3)c2=O)c2c(C)[nH]n(-c3ccccc3)c2=O)cc1OC | 101% (active)
15 | COCCNC(=O)c1c(N)n(CCC2=CCCCC2)c2nc3ccccc3nc12 | 4.1% (inactive)
16 | COC1=C(Nc2ccccc2)C(=O)c2ccccc2C1=O | 93% (active)
17 | O=C(O)c1cc(-c2ccco2)nn1-c1ccc(Cl)cc1 | 54.7% (active)
18 | CN(CCO)c1nc(N)c2c(N)nc3c(c2c1C#N)CC(=O)N3C1CCCC1 | 29.5% (inactive)
19 | Cc1ccc(/C=C2\SC(=S)N(c3cccnc3)C2=O)o1 | 33.6% (inactive)
20 | CC(O)C(=O)N/N=C/c1cccc(Cl)c1Cl (centres undefined) | -34.7% (inactive)
21 | CCOC(=O)COc1nc(-c2ccco2)cc(-c2ccco2)c1C#N | -28.4% (inactive)
22 | Cc1cc(=O)[nH]c(SCC(=O)Nc2cccc(C(F)(F)F)c2)n1 | -20.9% (inactive)
23 | COc1ccc2c(c1)Cc1sc(NC(=O)c3cccs3)nc1-2 | 51.9% (active)
24 | O=[N+]([O-])c1ccc(Cl)c(C2Nc3cccc4cccc(c34)N2)c1 | 30.6% (inactive)
25 | CCOc1ccccc1CNc1ccc(O)cc1 | 45.3% (active)

Row | Compound | inhibition
26 | Cc1ccc(C)c(-c2nc3ccc(N)cc3[nH]2)c1 | 8.5% (inactive)
27 | Fc1cccc(Cl)c1C1Nc2cccc3cccc(c23)N1 | 53.9% (active)
28 | Cc1ccc(S(=O)(=O)C(C#N)c2nc3ccccc3nc2N2CCCC2)cc1C (centres undefined) | 45.8% (active)
29 | Cc1[nH][nH]c(=O)c1C(c1c(C)[nH][nH]c1=O)c1cn(C)c2ccccc12 | 102% (active)
30 | C=CCOc1c(Cl)cc(CNc2ccc3[nH]c(=O)[nH]c3c2)cc1OC | 41.5% (inactive)
31 | S=C(NCc1ccc2c(c1)OCO2)Nc1ccc2nsnc2c1 | 25.4% (inactive)
32 | Cc1ccc(C)c(S(=O)(=O)C(C#N)c2nc3ccccc3nc2N2CCCC2)c1 (centres undefined) | 44.3% (active)
33 | CCN(CC)Cc1c(O)ccc2c(=O)c(Oc3ccccc3OC)coc12 | 3.9% (inactive)
34 | NNC(=O)c1oc2nc(-c3cccs3)cc(-c3ccco3)c2c1N | 43.3% (active)
35 | COc1ccc(/C=C/c2cc(C(=O)O)c3ccccc3n2)cc1 | 21.4% (inactive)
36 | S=C(Nc1cccc(Cl)c1)Nc1ccc2cn[nH]c2c1 | 7.2% (inactive)
37 | CN1C(=O)c2cccc3c(S(=O)(=O)NCCc4ccccc4)ccc1c23 | -13% (inactive)
38 | CN(C)c1cccc2c(S(=O)(=O)Nc3ccccn3)cccc12 | 69.7% (active)
39 | CCCCNC(=O)Oc1c(Br)cc2sc(=O)oc2c1Br | 88.3% (active)
40 | O=C(CN1C(=O)CSC1=O)Nc1ccc(C(=O)O)cc1 | -7.6% (inactive)
41 | O=C(O)c1cc(Cl)c(Cl)cc1C(=O)Nc1cccc2ncccc12 | 9.9% (inactive)
42 | O=C(Nc1ccccc1)c1ccccc1CCc1ccccc1 | -9.6% (inactive)
43 | S=C(Nc1ccc2nsnc2c1)NC1CCCCC1 | 95.3% (active)
44 | CC(=O)N1C(=S)NC(=O)/C1=C1/C(=O)N(CC(=O)Nc2cccc(C)c2)c2ccccc21 | 12.6% (inactive)
45 | COc1cc(/C=C2\C(=O)N(CCC#N)N=C2C)ccc1OCC(=O)Nc1ccccc1 | 12.4% (inactive)
46 | Cc1ccc(N=Nc2c(N)[nH]n3c(=O)cc(C)nc23)cc1 | 37.3% (inactive)
47 | O=C(NC1(O)C(=O)c2ccccc2C1=O)c1ccccc1 | 101% (active)
48 | Cc1ccc(-n2nc(C)c3c2OC(N)=C(C#N)C3c2ccc(C)o2)cc1 (centres undefined) | 81.4% (active)
49 | CCOC(=O)c1c(-c2ccccc2)oc2ccc(OC(C)C(=O)O)cc12 (centres undefined) | -14% (inactive)
50 | O=C(Nc1ccc2nsnc2c1)N1CCCCC1 | 2.3% (inactive)

Row | Compound | inhibition
51 | COc1ccc2c(c1)-c1nc(/N=C/c3ccc(O)cc3)sc1CC2 | 30.9% (inactive)
52 | COc1ccc2c(c1)Cc1sc(NC(=O)c3ccco3)nc1-2 | 40.3% (inactive)
53 | CCN(C(=S)Nc1cc(S(=O)(=O)N2CCOCC2)ccc1Cl)c1cccc2ccccc12 | 11.1% (inactive)
54 | CCOC(=O)N1CCN(C(=O)c2cccn3c(=O)c4cc(Br)ccc4nc23)CC1 | 4.2% (inactive)
55 | COCCNC(=O)c1c(N)n(CCCn2ccnc2)c2nc3ccccc3nc12 | 5.2% (inactive)
56 | Cc1ccc(-n2cccn2)c([C@@H]2C[C@H]3CN(C)C(=O)[C@]34CCCN24)c1 | 8.1% (inactive)
57 | COc1cc([N+](=O)[O-])cc(/C=N/NC(=O)C(C)Nc2cccc3ccccc23)c1O (centres undefined) | -212% (inactive)
58 | CCCCOc1ccc(CSc2ncn[nH]2)cc1 | 3.3% (inactive)
59 | O=C(NCc1ccc(F)cc1)C(=O)c1cn(CC(=O)N2CCCC2)c2ccccc12 | 11.6% (inactive)
60 | O=C(NCc1ccccc1)Nc1cccn(Cc2ccccc2Cl)c1=O | 20.8% (inactive)
61 | Cc1cccn2cc(-c3ccc(S(=O)(=O)N4CCOCC4)cc3)nc12 | -6.1% (inactive)
62 | CC(=O)Nc1ccc2nc3ccccc3nc2c1 | 15.1% (inactive)
63 | c1ccc2c3c(cc(N4CCOCC4)c2c1)OC1(N2CCOCC2)CCCCC1O3 (centres undefined) | 92% (active)
64 | Cc1cccc(-c2n[nH]c(=S)n2/N=C/C=C/c2ccco2)c1 | 37.5% (inactive)
65 | Cc1[nH][nH]c(=O)c1C(c1ccc(-c2ccc(Cl)c(C(=O)O)c2)o1)c1c(C)[nH][nH]c1=O | 73.1% (active)
66 | CCCCn1c(NC(C)=O)c(C#N)c2nc3ccccc3nc21 | 15.5% (inactive)
67 | O=C(N/N=C/c1ccccc1)c1ccc(CN2C(=O)c3cccc4cccc2c34)cc1 | 51.5% (active)
68 | Cc1cc2c(NC(=O)Nc3ccc(C(C)(C)C)cc3)cccc2nn1 | 15.3% (inactive)
69 | CCOc1ccc2c(c1)C(NC(C)=O)C(=O)N2CCN1CCOCC1 (centres undefined) | 95.9% (active)
70 | S=C(Nc1ccc2nsnc2c1)N1CCCCC1 | 18.3% (inactive)
71 | N#CC(c1nc2ccccc2nc1N1CCCC1)S(=O)(=O)c1ccccc1 (centres undefined) | 66.7% (active)
72 | CC(C)(C)c1cc[n+](C2=C([O-])c3ccccc3C(=O)/C2=N\S(=O)(=O)c2cccs2)cc1 | 90.8% (active)
73 | CC1=CC(C)(C)N2C(=O)C(=Nc3ccc(O)cc3)c3cccc1c32 | 95.8% (active)
74 | Cc1[nH][nH]c(=O)c1C(c1ccc(-c2cccc(Cl)c2)o1)c1c(C)[nH][nH]c1=O | 101% (active)
75 | Cc1c(C)c2cc(Cl)c(O)c(CN3CCN(C)CC3)c2oc1=O | -1% (inactive)

Row | Compound | inhibition
76 | Cc1[nH]n(-c2ccccc2)c(=O)c1C(C[N+](=O)[O-])c1ccc(Br)cc1 (centres undefined) | 101% (active)
77 | CC(C)CC(=O)Nc1ccc(C(=O)Cn2nc(C(=O)O)c3ccccc3c2=O)cc1 | 36% (inactive)
78 | O=C(CCCN1C(=O)/C(=C/c2ccco2)SC1=S)Nc1ccccc1C(=O)O | 76.9% (active)
79 | S=c1[nH]nc(-c2ccccc2Cl)n1/N=C/C=C/c1ccco1 | 34.1% (inactive)
80 | COc1ccc2c(c1)Cc1sc(NC(C)=O)nc1-2 | 41.3% (inactive)
81 | Cc1[nH][nH]c(=O)c1C(c1ccc(-c2ccccc2C(=O)O)o1)c1c(C)[nH][nH]c1=O | 66.6% (active)
82 | CCOc1ccc(N2C(=O)c3ccc(C(=O)OCC(=O)N(CC)C4CCS(=O)(=O)C4)cc3C2=O)cc1 (centres undefined) | 42.4% (active)
83 | Cn1c(=O)cc(C(=O)N/N=C/c2ccc(Cl)cc2)[nH]c1=O | -20.2% (inactive)
84 | CCOc1ccc(C(Nc2cccnc2)c2cc(Cl)c3cccnc3c2O)cc1 (centres undefined) | -212% (inactive)
85 | CC1=NN(c2ccc(F)cc2)C(=O)C1C(c1cccc(O)c1)c1c(C)[nH]n(-c2ccc(F)cc2)c1=O (centres undefined) | 89.4% (active)
86 | Fc1ccc(-c2ccnc3nc(N4CCOCC4)nn23)cc1 | -6.1% (inactive)
87 | Oc1ccc(/C=N/Nc2cc(N3CCCC3)nc(N3CCCC3)n2)cc1 | 82.3% (active)
88 | Cc1ccc(N2CCN(Cc3ccccc3)CC2=O)c(C)c1 | 18.7% (inactive)
89 | Nc1ccc2c(c1)sc1ccccc12 | 20.5% (inactive)
90 | O=C(O)/C=C/C(=O)Nc1ccc(O)cc1 | 15.1% (inactive)
91 | O=C1CC(CC(=O)N/N=C/c2ccccc2[N+](=O)[O-])=NN1 | 26.8% (inactive)
92 | NNC(=O)c1oc2nc(-c3ccco3)cc(-c3ccco3)c2c1N | 56.6% (active)
93 | COc1cc(CNc2ccc(O)cc2)cc(Br)c1OCc1ccccc1 | 89.1% (active)
94 | COCCNC(=S)Nc1cccc2cnccc12 | -7.2% (inactive)
95 | O=C(Nc1ccccc1)Nc1ccno1 | -7.1% (inactive)
96 | Cc1ccc(Sc2cc(NCCCO)c([N+](=O)[O-])c3nonc23)cc1 | 35.8% (inactive)
97 | OCCNC(=S)Nc1ccc2nsnc2c1 | 54.8% (active)
98 | COCCNC(=O)Nc1ccc2nc(-c3ccco3)c(-c3ccco3)nc2c1 | 102% (active)
99 | O=c1oc(-c2cccs2)nc2sc3c(c12)CCC3 | -2.8% (inactive)
